This is an account of results in PubChem BioAssay (Tox21).

Assay [1] in a line: qHTS assay to identify small molecule agonists of the vitamin D receptor (VDR) signaling pathway - cell viability counter screen (AID 743224). Further: nearly all actives have a fitted effect of over 50% in size. Further: potency means the concentration at half of the fitted maximal effect. On activity change, negative = cytotoxicity: series mostly up to about 63 µM; on the % scale 0 is the no-effect control and ±100 the full control effect. In short, it runs like this: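 VDR-bla cells were preincubated 4 h at 37C/5% CO2, then exposed to compounds for 16 h. After the 2 h room-temperature bla FRET read, CellTiter-Glo was added to the same wells and luminescence read after 30 min.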
For orientation: In qHTS, concentration-response curves come from the screen itself.

A short description of assay [2]: qHTS assay to identify small molecule antagonists of the vitamin D receptor (VDR) signaling pathway - cell viability counter screen (AID 743225). Further: nearly all actives have a fitted effect of over 50% in size. Further: potency means the concentration at half of the fitted maximal effect. The gist of the method:
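Parallel cytotoxicity test: VDR-UAS-bla HEK 293T, 3 nM (final) 1-alpha,25-dihydroxyvitamin D3 with test compound, 16 h, 37C. Endpoint is CellTiter-Glo luminescence in the same wells.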

A short description of assay [3]: qHTS assay to identify small molecule agonists of the NFkB signaling pathway (AID 1159509; active means well fitted curve in the direction sought with a large enough effect in the signal ratio in the repeat runs, not every such curve was filed as active; the % refers to the signal ratio; further: series mostly up to about 61 µM; on the % scale 0 is the no-effect control and ±100 the full control effect). The gist of the method: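 After overnight attachment, reporter cells received test compounds, DMSO or positive controls and were incubated 5 hr at 37 C. FRET substrate was then added for 1.5 hr at room temperature before dual-emission fluorescence reading.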
A short description of assay [4]: qHTS assay to identify small molecule agonists of the NFkB signaling pathway - cell viability counter screen (AID 1159515; calls by dose curve; further: series mostly up to about 61 µM; on the % scale 0 is the no-effect control and ±100 the full control effect; nearly all actives have a fitted effect of over 55% in size). The gist of the method:
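NFkB-bla ME-180 cells, 2,000/well, were plated overnight at 37 C, 5% CO2, then exposed to compounds in DMSO for 5 hr. After the bla FRET read, CellTiter-Glo was added to the same wells; luminescence was read after 30 min at room temperature.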

Assay [5] is described as follows: qHTS assay to identify small molecule agonists of the endoplasmic reticulum stress response signaling pathway (AID 1159516; active means well fitted activation curve with a large enough effect in the signal ratio in the repeat runs, not every such curve was filed as active; the % refers to the signal ratio; further: on the % scale 0 is the no-effect control and ±100 the full control effect). In short, it runs like this:
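CellSensor ESRE-bla HeLa cells, carrying a beta-lactamase reporter driven by the ER stress response element, were plated overnight and exposed to compounds for 5 hr at 37 C. Reporter activity was read as FRET substrate fluorescence after 2 hr at room temperature.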

Assay [6] can be described thus: qHTS assay to identify small molecule agonists of the endoplasmic reticulum stress response signaling pathway - cell viability counter screen (AID 1159517; calls by dose curve; further: series mostly up to about 61 µM; on the % scale 0 is the no-effect control and ±100 the full control effect; nearly all actives have a fitted effect of over 50% in size). In short, it runs like this: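 Cells, HeLa ESRE-bla; density, 1,500/well; dosing, 5 hr at 37 C, 5% CO2; readout, CellTiter-Glo luminescence after 30 min RT.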
Assay [7] can be described thus: qHTS assay to identify small molecule antagonists of the retinoid-related orphan receptor gamma (ROR-gamma) signaling pathway - cell viability counter screen (AID 1159520). Further: nearly all actives have a fitted effect of over 50% in size. Further: potency means the concentration at half of the fitted maximal effect. The gist of the method:
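Cytotoxicity was read from cellular ATP (CellTiter-Glo luminescence) after 16 hr at 37 C with 1 uM doxycycline induction. The inducer was added 2 hr after compound transfer to Tet-on ROR gamma CHO cells.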

Assay [8] addresses Nuclear receptor ROR-gamma (Homo sapiens) (UniProt P51449). The assay is described as follows: qHTS assay to identify small molecule antagonists of the retinoid-related orphan receptor gamma (ROR-gamma) signaling pathway (AID 1159521; further: nearly all actives have a fitted effect of over 50% in size; further: potency means the concentration at half of the fitted maximal effect). The gist of the method:
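Decreased RORE-driven luciferase luminescence indicates antagonism. Tet-on RORγ CHO cells received compound, then 1 uM final doxycycline 2 h later; signal read after 16 h incubation.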

Assay [9] is described as follows: qHTS assay to identify small molecule agonists of the AP-1 signaling pathway - cell viability counter screen (AID 1159525; calls by dose curve; further: nearly all actives have a fitted effect of over 55% in size). In short, it runs like this:
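Luminescent ATP readout (Cell Titer Glo, 30 min RT), normalised to DMSO and tetra n-octyl ammonium bromide controls. Cells were ME-180 AP-1-bla in 0.5% dialyzed FBS Opti-MEM, with a 5 h, 37 °C compound exposure.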

The nature of assay [10]: qHTS assay to identify small molecule agonists of the AP-1 signaling pathway (AID 1159526; calls by dose curve; further: on the % scale 0 is the no-effect control and ±100 the full control effect).

Records with an inconclusive call do not appear. Values without a mark were called inactive. Active and inactive are the calls of the source. Unless noted, the call rests on the fitted dose curve; in most records, active means well fitted curve in the direction sought with a large enough effect in the repeat runs; inconclusive means weak or mixed curves; inactive means no such curve, though single readings can be large; an effect the other way counts as inactive or inconclusive.

In the case of `Cc1cccc(C)c1NC(=O)CN1CCCCCC1`, the Potency result in assay [1], in assay [2], in assay [7] and in assay [8] was “inactive” each time. The result in assay [3], in [4], in assay [5], in [6] and in assay [9] was inactive.
Consider `CCCCCCCCc1ccc(S(=O)(=O)O)cc1`, for which the compound was called inactive in assay [3], in [4], in assay [5], in assay [6] and in [9]. The Potency entry in assay [7] and in assay [8] was “inactive” in each case.
Turning to `O=C(O)CN(CCN(CC(=O)O)CC(=O)O)CCN(CC(=O)O)CC(=O)O`, the Potency entry in [1] and in assay [2] was “inactive” throughout. The call in assay [3], in assay [4], in [5] and in [6] was inactive. The activity, negative = cytotoxicity in assay [7] is 4.04% [at 19 µM]. In assay [8], the activity change, negative = inhibition is -6.39% [at 19 µM]. Besides, the activation in [10] is -0.136% [at 15.8 µM].
Regarding `CCC(=O)c1ccc2c(c1)N(CCCN(C)C)c1ccccc1S2`, the compound was classed as inactive in assay [3], in assay [4], in assay [5] and in [6]. For the same compound, the Potency entry in assay [7] and in assay [8] was “inactive” throughout.
As for `COc1ccc(S(=O)(=O)Nc2nnc(CC(C)C)s2)cc1`, the Potency entry in assay [1], in [2], in assay [7], in assay [8] and in [10] was “inactive” each time. Further, the result in assay [3], in assay [4], in [5] and in [6] was inactive.
Consider `CCCc1c2oc(C(=O)O)cc(=O)c2cc2c(=O)cc(C(=O)O)n(CC)c12`, for which the Potency result in [1], in assay [2], in assay [7] and in assay [8] was “inactive” in each case. Moreover, the compound was classed as inactive in [3], in [4], in [5], in assay [6] and in assay [9].
For the compound `C[C@@H](N)C(=O)O`, the Potency entry in assay [2], in assay [7] and in [8] was “inactive” throughout. In addition, the outcome in assay [3], in assay [4], in assay [5], in assay [6] and in [9] was inactive.
In the case of `CNCCC(Oc1ccccc1OC)c1ccccc1` (centres undefined), the Potency entry in assay [1], in assay [2], in assay [7] and in assay [8] was “inactive” each time. The call in assay [3], in assay [4], in assay [5], in assay [6] and in [9] was inactive.
For the compound `CCCCCCCCCC#N`, the compound was classed as inactive in [3], in assay [4], in assay [5], in assay [6] and in [9]. Further, the Potency result in assay [7] and in [8] was “inactive” throughout.
As for `CC[C@H]1CC[C@H](NCc2cc3c(cc2OC)[C@H]2C[C@H]2C(=O)N3C)[C@H](c2ccccc2)N1`, the Potency result in assay [2] and in assay [7] was “inactive” throughout. Further, the call in [3], in assay [4], in assay [5], in assay [6] and in [9] was inactive. Besides, the Potency in [8] was 30.6 µM (active).
`CCCCNC(=S)NCCCC`: the Potency result in assay [2], in assay [7] and in assay [8] was “inactive” throughout. The compound was classed as inactive in assay [3], in [4], in assay [5], in [6] and in assay [9].
For the compound `Cc1c[nH]c(=S)[nH]c1=O`, the outcome in [3], in assay [4], in assay [5], in [6] and in assay [9] was inactive. Besides, the Potency result in assay [7] and in assay [8] was “inactive” each time.
With `CCCCCCCOC(=O)CCC`, the Potency result in assay [1], in assay [7], in assay [8] and in assay [10] was “inactive” each time. The call in assay [3], in [4], in assay [5] and in [6] was inactive.
Consider `CC1=C(CC(=O)O)c2cc(F)ccc2/C1=C\c1ccc(S(C)(=O)=O)cc1`, for which the Potency result in [1], in assay [2], in assay [7] and in assay [8] was “inactive” each time. Further, the compound was classed as inactive in assay [3], in assay [4], in assay [5], in assay [6] and in [9].
Take `CC(C)NC[C@@H](O)COc1cccc2ccccc12`: the Potency result in assay [1], in assay [2], in assay [7] and in [8] was “inactive” in each case. Further, the result in assay [3], in assay [4], in assay [5], in [6] and in [9] was inactive.
Consider `CN1CCC[C@@H]1Cc1c[nH]c2ccc(CCS(=O)(=O)c3ccccc3)cc12`, for which the Potency entry in assay [1], in assay [2], in assay [7] and in assay [8] was “inactive” throughout. For the same compound, the compound was called inactive in [3], in assay [4], in [5], in assay [6] and in assay [9].
With `COc1ccc2nc(NC(=O)Nc3ccccc3)sc2c1`, the Potency result in assay [1], in assay [2], in [7] and in assay [8] was “inactive” in each case. Also, the call in [3], in [4], in [5], in assay [6] and in assay [9] was inactive.
As to `O=C(CC(=O)C(F)(F)F)c1ccccc1`, the Potency entry in assay [1], in assay [7] and in assay [8] was “inactive” each time. Further, the compound was called inactive in assay [3], in [4], in [5], in [6] and in [9].
For the compound `CN(CCCN1c2ccccc2CCc2ccccc21)CC(=O)c1ccc(Cl)cc1`, the Potency entry in assay [1], in assay [2] and in assay [8] was “inactive” in each case. In addition, the result in [3], in assay [4], in assay [5], in assay [6] and in assay [9] was inactive. In addition, the Potency in [7] was 29.8 µM (active).
As to `CC(C)C1=CC2=CC[C@@H]3[C@](C)(CCC[C@@]3(C)C(=O)O)[C@H]2CC1`, the Potency result in assay [1], in assay [2], in assay [7] and in assay [8] was “inactive” in each case. Also, the compound was called inactive in [3], in assay [4], in assay [5], in assay [6] and in assay [9].
As to `O=C(O)C(=O)Cc1c[nH]c2ccccc12`, the Potency entry in assay [1], in assay [2], in [7] and in assay [8] was “inactive” in each case. Also, the call in [3], in assay [4], in [5], in assay [6] and in assay [9] was inactive.
`Cc1nc(N)nc(N)c1-c1ccc(Cl)c(Cl)c1`: the Potency in [1] is 3.35 µM (active); in assay [2] it was 3.79 µM (active). Besides, the outcome in assay [3], in [4], in assay [5], in [6] and in [9] was inactive. Moreover, the Potency entry in [7] and in assay [8] was “inactive” in each case.
For `NC(Cc1ccc(F)cc1)C(=O)O` (centres undefined), the values for the activity change, negative = cytotoxicity in assay [1] and in assay [6] were 0.52% [at 5.95 µM] and 0.188% [at 6.95 µM], respectively. The viability change, negative = cytotoxic in assay [2] was 2.79% [at 6.95 µM]; in [9] it was -5.13% [at 6.97 µM]. Besides, the figures for the activation in [3] and in [5] were -1.04% [at 6.95 µM] and -3.08% [at 6.95 µM], respectively. In addition, the activity, negative = cytotoxic in [4] is -7.23% [at 6.95 µM]. Also, the activity, negative = cytotoxicity in assay [7] is 9.21% [at 8.39 µM]. The activity change, negative = inhibition in assay [8] was -13.5% [at 8.39 µM].
For the compound `CCCCCCCCCCCCCCCCOP(=O)([O-])OCC[N+](C)(C)C`, the Potency result in assay [1], in assay [7] and in [8] was “inactive” throughout. The outcome in [3], in [4], in assay [5], in [6] and in assay [9] was inactive.
With `O=C(O)c1ccccc1Nc1cc(Cl)ccc1C(=O)O`, the compound was classed as inactive in assay [3], in [4], in [5] and in [6]. In addition, in [7], the activity, negative = cytotoxicity is -2.84% [at 19 µM].
As for `CCC(=O)O[C@]1(C(=O)SCF)[C@H](C)C[C@H]2[C@@H]3C[C@H](F)C4=CC(=O)C=C[C@]4(C)[C@@]3(F)[C@@H](O)C[C@@]21C`, the Potency entry in assay [1], in assay [2], in assay [7] and in assay [8] was “inactive” each time. In addition, the result in [3], in assay [4], in assay [5], in assay [6] and in [9] was inactive.
`NC1=NCC2c3ccccc3Cc3ccccc3N12` (centres undefined): the Potency result in [1], in assay [2], in assay [7], in assay [8] and in [10] was “inactive” each time. The result in assay [3], in assay [4], in [5] and in assay [6] was inactive.
Regarding `CCCCCCCCCCCCOCCOS(=O)(=O)O`, the call in assay [3], in [4], in assay [5] and in [6] was inactive. In [7], the Potency result is “inactive”.
